In PubChem BioAssay (EPA / NIEHS):
Active and inactive are the calls of the source. Rule for the calls: active = hit-call score of the fitted dose curve at least 0.9, where 1 is the maximum; inactive = score below 0.9.

Columns and labels:
Conditions in all cases: mRNA level, 48 h; actives raise or lower the signal
[1] = read-out: Insulin-like growth factor-binding protein 1 (IGFBP1), IGFBP1 (gene 3484); assay: LTEA_HepaRG_IGFBP1: Life Technologies and Expression Analysis (LTEA) Assay for Insulin-like growth factor-binding protein 1 (IGFBP1) using HepaRG (AID 2283508)
Method in brief: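 HepaRG, 48 h, 8 conc. (max 100 uM, half-log), duplicates, 0.5% DMSO. Readout: TaqMan qRT-PCR, ACTB/GAPDH/POLR2A normalisation. Fit: bidirectional vs DMSO.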

[2] = read-out: Interleukin 6 (IL6), IL6 (gene 3569); assay: LTEA_HepaRG_IL6: Life Technologies and Expression Analysis (LTEA) Assay for Interleukin 6 (IL6) using HepaRG (AID 2283509)
Method in brief: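 Changes in IL6 mRNA, up or down relative to 0.5% DMSO controls, were derived from concentration-response curves in human HepaRG cells treated for 48 h at up to 100 uM, with ACTB, GAPDH and POLR2A as normalizers.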

[3] = read-out: Interleukin 6 Receptor (IL6R), IL6R (gene 3570); assay: LTEA_HepaRG_IL6R: Life Technologies and Expression Analysis (LTEA) Assay for Interleukin 6 Receptor (IL6R) using HepaRG (AID 2283510);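 for AC50: differentiated human HepaRG liver cells in serum-free induction medium; TaqMan qRT-PCR signal normalized to ACTB GAPDH and POLR2A housekeeping genes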
Method in brief: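 HepaRG, 48 h exposure, 8-pt half-log series, top 100 uM, 0.5% DMSO vehicle, duplicates. Read-out: TaqMan qRT-PCR of IL6R transcript, housekeeping-gene normalized. Gain or loss fitted relative to DMSO baseline.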

[4] = read-out: Potassium channel subfamily K member 1 (KCNK1), KCNK1 (gene 3775); assay: LTEA_HepaRG_KCNK1: Life Technologies and Expression Analysis (LTEA) Assay for Potassium channel subfamily K member 1 (KCNK1) using HepaRG (AID 2283511)
Method in brief: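 Human HepaRG cultures receive test chemicals for 48 h in 0.5% DMSO, top concentration 100 uM with half-log dilutions. Induction or suppression of KCNK1 mRNA relative to DMSO is derived by bidirectional fitting of qRT-PCR data.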

[5] = read-out: Keratin 19 (KRT19), KRT19 (gene 3880); assay: LTEA_HepaRG_KRT19: Life Technologies and Expression Analysis (LTEA) Assay for Keratin 19 (KRT19) using HepaRG (AID 2283512)
Method in brief: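 Readout is qRT-PCR of KRT19 mRNA, normalized to ACTB, GAPDH and POLR2A, from HepaRG cells treated 48 h with eight-point half-log dilutions topping at 100 uM. Activity in either direction is scored relative to 0.5% DMSO vehicle.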

[6] = read-out: JUN Transcription Factor, JUN (gene 3725); assay: LTEA_HepaRG_JUN: Life Technologies and Expression Analysis (LTEA) Assay for JUN Transcription Factor using HepaRG (AID 2283513)
Method in brief: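 HepaRG, 48 h exposure, 8-pt half-log series top 100 uM, 0.5% DMSO, duplicate. JUN mRNA by qRT-PCR (Fluidigm), housekeeping-normalized (ACTB/GAPDH/POLR2A); bidirectional curve fit vs DMSO baseline.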

[7] = read-out: Lipase C (LIPC), LIPC (gene 3990); assay: LTEA_HepaRG_LIPC: Life Technologies and Expression Analysis (LTEA) Assay for Lipase C (LIPC) using HepaRG (AID 2283514)
Method in brief: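 In this multiplexed gene-expression screen, human HepaRG cultures received test chemicals for 48 h across eight concentrations with 100 uM highest, in duplicate. Values reflect LIPC mRNA induction or suppression versus DMSO vehicle, from normalized qRT-PCR.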

[8] = read-out: Lipoprotein lipase (LPL), LPL (gene 4023); assay: LTEA_HepaRG_LPL: Life Technologies and Expression Analysis (LTEA) Assay for Lipoprotein lipase (LPL) using HepaRG (AID 2283515)
Method in brief: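 Concentration-response testing used half-log steps from 100 uM in 0.5% DMSO on human HepaRG cells, 48 h, duplicate wells. Phenobarbital 1 mM served as induction control; LPL mRNA was normalized to ACTB, GAPDH, POLR2A.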

[9] = read-out: MicroRNA 122 (MIR122), gene 406906; assay: LTEA_HepaRG_MIR122: Life Technologies and Expression Analysis (LTEA) Assay for MicroRNA 122 (MIR122) using HepaRG (AID 2283516); note: the transcript read is the microRNA miR-122
Method in brief: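 qRT-PCR read-out (TaqMan, Fluidigm array), normalized to three housekeeping genes; HepaRG cells dosed 48 h at 8 concentrations up to 100 uM in 0.5% DMSO, duplicate; gain or loss fitted against DMSO baseline.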

[10] = read-out: matrix metalloproteinase-10 (MMP10), MMP10 (gene 4319); assay: LTEA_HepaRG_MMP10: Life Technologies and Expression Analysis (LTEA) Assay for matrix metalloproteinase-10 (MMP10) using HepaRG (AID 2283517)
Method in brief: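 In differentiated HepaRG cultures kept in 0.5% DMSO, test chemicals act for 48 h over an eight-point range with a top dose of 100 uM. Expression is then quantified by TaqMan RT-PCR against ACTB, GAPDH and POLR2A.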

Measured: AC50

c1ccc2occc2c1
inactive: all assays above

CCCC(=O)O
inactive: all assays above

O=C(Oc1ccccc1)c1cccc(C(=O)Oc2ccccc2)c1
inactive: all assays above

CN(C)C(=O)NC1(c2ccccc2)CCN(CC[C@@]2(c3ccc(F)c(F)c3)CN(C(=O)c3ccccc3)CCO2)CC1
active: [5] 27 µM | [7] 47 µM | [8] 31.8 µM
inactive: all other assays above

CCCCCCCCCC[N+](C)(C)[O-]
inactive: all assays above

CC1=C(C)S(=O)(=O)CCS1(=O)=O
active: [5] 76.6 µM | [6] 74.6 µM | [7] 85.8 µM | [8] 75.3 µM | [9] 75.2 µM
inactive: [1] | [2] | [3] | [4] | [10]

CCCCCCCCCCCCCCOS(=O)(=O)O
inactive: all assays above

Cc1occc(=O)c1O
not listed: [10]
inactive: all other assays above

Cc1cc(SC2=C(O)C[C@@](CCc3ccc(N)cc3)(C(C)C)OC2=O)c(C(C)(C)C)cc1CO
inactive: all assays above

CCC(C)N(C)C(=O)c1cc2ccccc2c(-c2ccccc2Cl)n1 (centres undefined)
active: [1] 57.6 µM
inactive: all other assays above

CO[C@@H]1COCC[C@@H]1N[C@@H]1CC[C@@](C(=O)N2CCc3ncc(C(F)(F)F)cc3C2)(C(C)C)C1
inactive: all assays above

NC(=Nc1ccccc1)Nc1ccccc1
active: [1] 13.2 µM
inactive: all other assays above

COC(=O)CCC(=O)OC
inactive: all assays above

COc1ccc(C(=O)Nc2nc3ccccc3c(NCc3ccccc3)c2C#N)cc1
active: [1] 17.9 µM | [3] 4.44 µM | [5] 12.9 µM | [7] 15.7 µM | [8] 4.35 µM | [9] 14.7 µM
inactive: [2] | [4] | [6] | [10]

CC(C)NCC(O)c1ccc(O)c(O)c1 (centres undefined)
active: [3] 9.92 µM | [5] 0.149 µM | [7] 0.227 µM | [8] 0.319 µM
inactive: all other assays above

O=C(O)c1[nH]n(-c2ccc(S(=O)(=O)O)cc2)c(=O)c1N=Nc1ccc(S(=O)(=O)O)cc1
inactive: all assays above

CCCCCCC(C=O)=Cc1ccccc1
inactive: all assays above

O=C(N[C@@H](c1ccccc1)[C@@H]1CCCCN1)c1cccc(C(F)(F)F)c1Cl
inactive: [7] | [9]
active: [1] 25.3 µM | [2] 85 µM | [3] 50 µM | [4] 50 µM | [5] 12.6 µM | [6] 65 µM | [8] 84.7 µM | [10] 35 µM

OCC(O)CO
inactive: all assays above

COC(=O)[C@H]1[C@H]2C[C@@H]3c4[nH]c5cc(OC)ccc5c4CCN3C[C@H]2C[C@@H](OC(=O)c2cc(OC)c(OC)c(OC)c2)[C@@H]1OC
active: [1] 47.7 µM | [2] 29.1 µM | [3] 42.2 µM | [6] 8.38 µM | [7] 49.4 µM | [9] 55 µM | [10] 25.3 µM
inactive: [4] | [5] | [8]
